Results on 50 molecules are retold here after PubChem BioAssay AID504832 (National Center for Advancing Translational Sciences (NCATS), 2011).

The campaign covered roughly 310,000 compounds. About 18,000 (5.8%) were called active. Not shown: some 22% with an inconclusive outcome. The call rests on the fitted dose curve; in most records, active means well fitted inhibition curve with a large enough effect; inconclusive means small, poorly fitted or top-dose-only effect, or another doubt; inactive means no such curve, though single readings can be large or run the other way. The sample as a whole holds a higher share of actives than the screen did.
On the % scale 0 is the no-effect control and ±100 the full control effect; potency means the concentration at half of the fitted maximal effect.

The nature of the assay: Primary qHTS for delayed death inhibitors of the malarial parasite plastid, 48 hour incubation. The conditions noted are these: P. falciparum luciferase growth in erythrocytes; series mostly up to 28.7 µM; activity change, negative = inhibition: at the top concentration. The essentials:
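First compound was added to culture medium, then infected red cells at 0.1% parasitemia and 2% hematocrit (final). After incubation at 37 C under 5% CO2, luciferase detection reagent was dispensed and light output recorded.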
Regarding `CC(C)=N/N=C1/NC(=O)C(Cc2ccccc2)S1` (stereo not given), the “activity change, negative = inhibition” value was -27.8% (inactive).

For the molecule `O=C(CSc1nc(=O)n2ccccc2n1)Nc1ccc2c(c1)OCCO2`, the “activity change, negative = inhibition” value was 38.7% (inactive).

As to `COc1ccc2ccccc2c1/C=N/NC(=O)c1cc(C)[nH]n1`, the “activity change, negative = inhibition” value is 5.24% (inactive).

With `Cc1ccc(-c2csc(NC(=O)c3cnccn3)n2)cc1C`, the “activity change, negative = inhibition” value is 20.3% (inactive).

For `CCN1CCN(CCNC(=O)c2ccc(/C=C3/Sc4ccccc4N(Cc4cccc(C)c4)C3=O)cc2)CC1`, the Potency is 11.7 µM (active).

As for `Nn1c(SCC(=O)Nc2nccs2)nnc1-c1ccco1`, the “activity change, negative = inhibition” value is 24.4% (inactive).

With `Cc1ccc2nc(N3C(=O)C(O)=C(C(=O)c4ccco4)C3c3cccc(O)c3)sc2c1` (stereo not given), the “activity change, negative = inhibition” value was 93% (inactive).

Take `CN(C)CCN(C(=O)C1=COCCO1)c1nc2ccc(Cl)cc2s1`: the “activity change, negative = inhibition” value is -18.3% (inactive).

Turning to `CCC(Cc1ccccc1)NS(=O)(=O)c1ccc2c(c1)NC(=O)CS2` (stereo not given), the “activity change, negative = inhibition” value is 3.04% (inactive).

Take `COc1ccc(NC(=O)CC2SC(N3CCCCC3)=NC2=O)cc1OC` (stereo not given): the “activity change, negative = inhibition” value was 1.93% (inactive).

Take `Cc1cc(-c2csc(N)n2)c(C)n1-c1ccccc1`: the Potency is 14.7 µM (active).

Take `CCOc1c(Nc2cccc(Cl)c2)c(=O)c1=O`: the Potency was 7.38 µM (active).

Regarding `CCn1c(=N)c(S(=O)(=O)c2ccc(F)cc2)cc2c(=O)n3ccccc3nc21`, the “activity change, negative = inhibition” value is -15.3% (inactive).

On to `CCN(CC(=O)Nc1c(F)cccc1F)C(=O)c1ccc(-c2ccccc2)cc1`, for which the “activity change, negative = inhibition” value is -8.33% (inactive).

As for `CCOc1cc(/C=N/Nc2cc(C)nc3ccc(C)cc23)ccc1O`, the “activity change, negative = inhibition” value was 30.6% (inactive).

On to `Cc1cc(Oc2ccc(Cl)cc2)nc(SCC(=O)c2ccccc2)n1`, for which the “activity change, negative = inhibition” value is 11.4% (inactive).

In the case of `CCC(=O)Nc1ccc(S(=O)(=O)Nc2c(NC)c3ccccc3oc2=O)cc1`, the “activity change, negative = inhibition” value was -19.6% (inactive).

On to `COc1ccc(OC)c(NC(=O)C2CCCN2S(=O)(=O)c2cccc3nsnc23)c1` (stereo not given), for which the “activity change, negative = inhibition” value is 0% (inactive).

For the molecule `CC1=NN(Cc2ccccc2)C(=O)/C1=C/c1ccc(N(C)C)cc1`, the “activity change, negative = inhibition” value is -8.44% (inactive).

As for `Cc1cc(S(=O)(=O)NCc2ccccn2)c(Cl)cc1Cl`, the “activity change, negative = inhibition” value is -17.7% (inactive).

For the molecule `Cc1ccn(CCC(=O)N2c3ccccc3CC2C)n1` (stereo not given), the “activity change, negative = inhibition” value was -0.0677% (inactive).

In the case of `CC(=O)c1nn(-c2cccc(C(F)(F)F)c2)c(=O)[nH]c1=O`, the “activity change, negative = inhibition” value was -16.7% (inactive).

In the case of `O=C(NC1CC1)C(Cc1ccccc1)NS(=O)(=O)c1ccccc1F` (stereo not given), the “activity change, negative = inhibition” value is 16.1% (inactive).

For `Nc1nc(SCc2cccc(Br)c2)n[nH]1`, the “activity change, negative = inhibition” value is -0.207% (inactive).

`CC(C)(C)n1nnnc1C(c1ccccc1F)N1CCN(C(=O)c2ccco2)CC1` (stereo not given): the “activity change, negative = inhibition” value is -24.8% (inactive).

As for `O=C(NNS(=O)(=O)c1ccc(F)cc1)C1CCCCC1`, the “activity change, negative = inhibition” value was 9.65% (inactive).

For `O=C(NCCc1ccc(Cl)cc1Cl)c1cc([N+](=O)[O-])c[nH]c1=O`, the “activity change, negative = inhibition” value was -17.3% (inactive).

In the case of `COc1cccc(C(=O)NNS(=O)(=O)c2ccc(F)cc2)c1`, the “activity change, negative = inhibition” value is 23.1% (inactive).

In the case of `COc1ccc(-c2cc(C(=O)NCCCN3CCOCC3)no2)cc1`, the “activity change, negative = inhibition” value is 1.35% (inactive).

As to `CN(CC(=O)NNC(=O)CNC(=O)c1ccccc1Cl)S(=O)(=O)c1ccc(Cl)cc1`, the “activity change, negative = inhibition” value was 10.7% (inactive).

In the case of `COc1cccc(NC(=O)[C@H](Cc2c[nH]c3ccccc23)NC(=O)[C@@H]2Cc3ccccc3CN2)c1`, the Potency was 9.28 µM (active).

For the molecule `CC(C)Nc1ccc(-n2nc3ccccc3[n+]2[O-])cc1`, the “activity change, negative = inhibition” value is 115% (inactive).

Take `COCCCn1c(Cc2csc(Nc3cccc(Cl)c3)n2)nnc1SCC(=O)OC1CCCCC1`: the Potency was 8.28 µM (active).

Consider `CC1CC(C)(C)NC(=S)N1CCC(=O)N1CCN(Cc2ccccc2)CC1` (stereo not given), for which the “activity change, negative = inhibition” value was 9.12% (inactive).

For the molecule `O=C(N/N=C/c1ccc([N+](=O)[O-])o1)c1cccc(S(=O)(=O)N2CCOCC2)c1`, the Potency is 3.7 µM (active).

Turning to `Cc1cccc2[nH]c(CN(C)C(=O)C3CCC(=O)N(CCc4ccccc4)C3)nc12` (stereo not given), the “activity change, negative = inhibition” value was -17.7% (inactive).

As to `CC(C)Cc1nc(Nc2ccc(S(=O)(=O)N3CCCC3)cc2)c2nnn(Cc3ccccc3)c2n1`, the Potency is 4.65 µM (active).

As for `O=C(CCNC(=O)c1ccc(Br)cc1)NCCCc1ccccc1`, the “activity change, negative = inhibition” value was 25.6% (inactive).

Regarding `Cc1noc(C)c1COC(=O)c1cc2ccccc2cc1O`, the “activity change, negative = inhibition” value was 22.6% (inactive).

`O=C(NC1(C(F)(F)F)NC(=O)N(C2CCCCC2)C1=O)c1ccco1` (stereo not given): the “activity change, negative = inhibition” value was 8.82% (inactive).

For the molecule `O=C(c1ccc(Cl)c(S(=O)(=O)N2CCCCCC2)c1)N1CCN(c2ccc(O)cc2)CC1`, the Potency is 13.1 µM (active).

`CCOc1ccc(CC(=O)NC2CCN(Cc3ccccc3)CC2)cc1`: the “activity change, negative = inhibition” value was 1.1% (inactive).

Consider `CC(C)C(NS(=O)(=O)c1cccs1)C(=O)Nc1nc(C(C)(C)C)cs1` (stereo not given), for which the Potency was 11.7 µM (active).

As to `CC(C)N(C(=O)Cn1cc(S(=O)(=O)CC(=O)N2CCOCC2)c2ccccc21)C(C)C`, the “activity change, negative = inhibition” value is -2.29% (inactive).

As for `COc1ccccc1CN1CC(C(=O)NCCc2cn[nH]c2)CCC1=O` (stereo not given), the “activity change, negative = inhibition” value was 6.82% (inactive).

For `O=C(CN(C(=O)c1csnn1)c1ccc(Br)cc1)NC1CCCC1`, the “activity change, negative = inhibition” value is 18.7% (inactive).

As for `COc1cccc(CN2CCN(Cc3ccc4cccc(F)c4n3)CC2CCO)c1` (stereo not given), the “activity change, negative = inhibition” value is -23.9% (inactive).

For the molecule `O=C(Nc1cccc2cccnc12)c1cccc(Cl)c1`, the “activity change, negative = inhibition” value was 4.48% (inactive).

Regarding `COc1ccc(C(=O)OCC(=O)c2ccc(C)c(S(=O)(=O)N3CCOCC3)c2)cc1OC`, the “activity change, negative = inhibition” value was -3.93% (inactive).

As for `CC(C)C[C@H](NC(=O)C1CC(=O)N(c2ccc3c(c2)OCCO3)C1)C(=O)NC1CCCC1` (stereo not given in full), the “activity change, negative = inhibition” value was -6.29% (inactive).
